Among the data in PubChem BioAssay (Tox21) are Potency and outcome values, retold here.

Results filed as inconclusive are left out. Activity calls are given as the source filed them. Unless noted, the call rests on the fitted dose curve; in most records, active means well fitted curve in the direction sought with a large enough effect in the repeat runs; inconclusive means weak or mixed curves; inactive means no such curve, though single readings can be large; an effect the other way counts as inactive or inconclusive.

The nature of assay [1]: qHTS assay for small molecule agonists of the p53 signaling pathway (AID 651631; calls by dose curve; further: nearly all actives have a fitted effect of over 15% in size). Summed up: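 Testing took place in human colorectal HCT-116 cells with stable p53RE-driven beta-lactamase. After 16 h of compound exposure at 37 °C, a FRET substrate was added and fluorescence recorded 2 h later.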
Assay [2] in a line: qHTS assay for small molecules that induce genotoxicity in human embryonic kidney cells expressing luciferase-tagged ATAD5 - cell viability (AID 651634; calls by dose curve; further: nearly all actives have a fitted effect of over 25% in size). The gist of the method: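 Cytotoxicity counter-readout: after 15.5 hr compound treatment at 37C, live-cell protease activity in ATAD5-luciferase HEK293T cells measured by CellTiter-Fluor fluorescence, 30 min development at 37C.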

A short description of assay [3]: qHTS assay for small molecule disruptors of the mitochondrial membrane potential - cell viability (AID 720634; calls by dose curve;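 further: human HepG2 liver cancer cells; series mostly up to about 83 µM; nearly all actives have a fitted effect of over 20% in size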). Summed up: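 Cytotoxicity was quantified from ATP content by CellTiter-Glo luminescence in the same wells as the MMP dye read-out. HepG2 (2,000 cells/well) were plated overnight and exposed to compounds for 1 hr at 37 C.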
Assay [4] can be described thus: qHTS assay for small molecule disruptors of the mitochondrial membrane potential (AID 720635). The gist of the method: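 HepG2 cells (2,000/well) attached overnight at 37C, then took compound for 1 hr at 37C, 5% CO2. Mito-MPS dye was added for 30 min; fluorescence was read at 490/535 nm (monomers) and 540/590 nm (aggregates).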
Assay [5] in a line: qHTS assay to test for compound auto fluorescence at 590 nm (red) in HepG2 cells (AID 720674). Summed up:
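Rose Bengal sodium served as the red fluorophore standard. HepG2 monolayers (overnight attachment, MEM with 10% FBS) were exposed to test compounds for 1 hr at 37 C and read at Ex 540/Em 590 nm.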

Assay [6] can be described thus: qHTS assay to test for compound auto fluorescence at 535 nm (green) in HepG2 cells (AID 720675).
Assay [7] in a line: qHTS assay to test for compound auto fluorescence at 460 nm (blue) in HEK293 cells (AID 720678). The gist of the method: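 Auto fluorescence in the blue band was quantified as triamterene equivalency. HEK293 cells were seeded at 2,000/well, dosed after a 4-5 hr attachment, and kept overnight at 37C before the 405/460 nm reading.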
Assay [8] can be described thus: qHTS assay to test for compound auto fluorescence at 590 nm (red) in HEK293 cells (AID 720679). Summed up:
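Autofluorescence equivalency to Rose Bengal sodium, 540/590nm, in HEK293 cells exposed overnight to 23 nL compound per well.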

A short description of assay [9]: qHTS assay to test for compound auto fluorescence at 535 nm (green) in HEK293 cells (AID 720680).
Assay [10] is described as follows: qHTS assay to test for compound auto fluorescence at 535 nm (green) in HEK293 cell free culture (AID 720682). The gist of the method: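 DMEM + 10% FBS, cell-free; cpd or DMSO pinned in; Ex485/Em535 read; output as fluorescein-equivalent signal.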
A short description of assay [11]: qHTS assay to test for compound auto fluorescence at 590 nm (red) in HEK293 cell free culture (AID 720683). The gist of the method:
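Tox21 10K library compounds were pinned into cell-free DMEM with 10% FBS and fluorescence was read at excitation 540 nm. Activity is expressed as Rose Bengal sodium equivalency.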

The nature of assay [12]: qHTS assay to test for compound auto fluorescence at 590 nm (red) in HepG2 cell free culture (AID 720684). The gist of the method: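 Readout: intrinsic compound fluorescence at 590 nm emission after 540 nm excitation, scaled to Rose Bengal sodium. Matrix was cell-free MEM with 10% FBS; DMSO vehicle wells served as control.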
Assay [13] is described as follows: qHTS assay to test for compound auto fluorescence at 460 nm (blue) in HepG2 cell free culture (AID 720685). The gist of the method:
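Cell-free plates of MEM plus 10% FBS received 23 nL compound or DMSO vehicle; blue-channel (405/460 nm) intensity scored against triamterene as reference fluorophore.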

Assay [14] in a line: qHTS assay to test for compound auto fluorescence at 535 nm (green) in HepG2 cell free culture (AID 720686).
The nature of assay [15]: qHTS assay to test for compound auto fluorescence at 460 nm (blue) in HepG2 cells (AID 720687). The gist of the method: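 Cells (2,000/well in MEM with 10% FBS) attached overnight at 37 C, then were exposed to compound or DMSO for 1 hr at 37 C, 5% CO2. Fluorescence read at Ex/Em 405/460 nm, expressed as triamterene-equivalent signal.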
The nature of assay [16]: qHTS assay for small molecule agonists of the p53 signaling pathway - cell viability (AID 651633; calls by dose curve; further: series mostly up to about 83 µM; nearly all actives have a fitted effect of over 30% in size). The gist of the method:
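p53RE-bla cells, seeded at 4,000 per well and rested 5 h at 37 C/5% CO2, received compounds in DMSO for 16 h at 37 C. CellTiter-Glo was then added, and luminescence was read after 30 min at room temperature to gauge cytotoxicity.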

Assay [17] in a line: qHTS assay to test for compound auto fluorescence at 460 nm (blue) in HEK293 cell free culture (AID 720681). Summed up: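 Test compounds were pinned into cell-free culture medium (DMEM with 10% FBS) and fluorescence was read directly at Ex/Em 405/460 nm. Signals were expressed as fluorescence equivalents of triamterene, with DMSO vehicle as control.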
The target in assay [18] is Glucocorticoid receptor (Homo sapiens) (UniProt P04150). Put plainly: qHTS assay to identify small molecule agonists of the glucocorticoid receptor (GR) signaling pathway (AID 720691; active means well fitted activation curve with a large enough effect in the signal ratio in the repeat runs, not every such curve was filed as active; the % refers to the signal ratio). Summed up: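 Agonist-mode qHTS in HeLa cells stably expressing a glucocorticoid-response-element beta-lactamase reporter. Fluorescence intensity read with FRET substrate (2 h, room temperature) after 18 h compound treatment at 37 C.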
Sequence of Glucocorticoid receptor (Homo sapiens) (P04150 whole entry, looked up): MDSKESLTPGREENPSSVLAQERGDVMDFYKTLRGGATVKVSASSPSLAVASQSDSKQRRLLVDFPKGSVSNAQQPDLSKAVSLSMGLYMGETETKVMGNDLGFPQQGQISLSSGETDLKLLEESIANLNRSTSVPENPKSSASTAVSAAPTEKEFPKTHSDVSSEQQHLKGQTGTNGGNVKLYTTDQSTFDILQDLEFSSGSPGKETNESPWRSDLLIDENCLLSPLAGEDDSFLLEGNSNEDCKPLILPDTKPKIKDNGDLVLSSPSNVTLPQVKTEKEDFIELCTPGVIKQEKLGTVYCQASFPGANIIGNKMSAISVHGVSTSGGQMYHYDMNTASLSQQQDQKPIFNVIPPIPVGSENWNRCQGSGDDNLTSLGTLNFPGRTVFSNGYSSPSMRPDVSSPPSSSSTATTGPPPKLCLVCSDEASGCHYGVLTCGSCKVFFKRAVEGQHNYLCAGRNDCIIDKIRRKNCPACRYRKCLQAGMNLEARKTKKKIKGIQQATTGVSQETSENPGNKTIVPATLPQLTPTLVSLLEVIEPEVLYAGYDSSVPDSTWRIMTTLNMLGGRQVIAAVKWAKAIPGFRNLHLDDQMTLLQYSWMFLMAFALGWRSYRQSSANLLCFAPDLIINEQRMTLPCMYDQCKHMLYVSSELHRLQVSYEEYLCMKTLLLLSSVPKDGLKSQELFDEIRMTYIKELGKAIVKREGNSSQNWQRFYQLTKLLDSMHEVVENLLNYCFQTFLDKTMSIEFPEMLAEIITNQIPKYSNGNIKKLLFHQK

Assay [19] has the same target. The assay can be described thus: qHTS assay to identify small molecule antagonists of the glucocorticoid receptor (GR) signaling pathway (AID 720692; active means well fitted inhibition curve with a large enough effect in the signal ratio in the repeat runs, not every such curve was filed as active; the % refers to the signal ratio; further: potency means the concentration at half of the fitted maximal effect). The gist of the method:
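Inhibition of dexamethasone-driven (5 nM final) beta-lactamase expression was measured in GRE-reporter HeLa cells over 18 h at 37C. Fluorescence was read after 2 h with the B/G FRET substrate at room temperature.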

Assay [20] in a line: qHTS assay for small molecules that induce genotoxicity in human embryonic kidney cells expressing luciferase-tagged ATAD5 (AID 651632). Further: nearly all actives have a fitted effect of over 15% in size. The gist of the method: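 A rise in luciferase signal from ATAD5-tagged HEK293T cells marks genetic stress. Cells were exposed to compounds for 16 hr at 37C, 5% CO2, then luciferase was quantified after a 30 min room-temperature incubation with Amplite.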

For `CCCC(C)(COC(N)=O)COC(=O)NC(C)C` (configuration not stated), the Potency entry in assay [1], in assay [2], in assay [3] and in assay [4] was “inactive” in each case. Moreover, the compound was classed as inactive in assay [5], in [6], in assay [7], in [8], in assay [9] and in assay [10]. Moreover, the compound was classed as inactive in assay [11], in [12], in assay [13], in assay [14] and in assay [15].

Turning to `FC(F)OC(F)(F)C(F)Cl` (configuration not stated), the Potency result in [1], in [16], in [2], in assay [3], in assay [4] and in [18] was “inactive” in each case. In addition, the Potency entry in assay [19] was “inactive”. Further, the compound was classed as inactive in [5], in assay [6], in assay [8], in assay [9], in assay [17] and in assay [10]. The compound was classed as inactive in [11], in [12], in assay [13] and in [15].

`C=CCOCC1CO1` (configuration not stated): the Potency result in assay [1], in [20], in assay [2] and in assay [18] was “inactive” each time. Besides, the outcome in assay [5], in [6], in assay [7], in assay [8], in assay [9] and in assay [17] was inactive. For the same compound, the compound was called inactive in [10], in assay [11], in assay [12], in [13], in [14] and in assay [15].

As to `NC(=O)CF`, the Potency result in assay [1], in assay [16], in assay [2], in [3], in [4] and in assay [18] was “inactive” each time. Also, the Potency result in assay [19] was “inactive”. In addition, the result in assay [5], in [6], in assay [7], in assay [8], in assay [9] and in assay [10] was inactive. The result in assay [11], in assay [12], in assay [13] and in [15] was inactive.

For the compound `C=CCOC(=O)C(C)(C)OC(=O)c1cc(-n2c(=O)cc(C(F)(F)F)n(C)c2=O)ccc1Cl`, the Potency result in assay [1], in assay [2], in assay [3], in assay [18] and in assay [19] was “inactive” throughout. Further, the compound was called inactive in assay [5], in assay [6], in assay [7], in assay [8], in assay [9] and in assay [10]. Besides, the compound was classed as inactive in assay [11], in assay [12], in assay [13] and in assay [15].

Take `COC(=O)C1(O)c2ccccc2-c2ccccc21`: the Potency entry in assay [1], in assay [20], in [2], in assay [3], in assay [18] and in [19] was “inactive” throughout. The result in [5], in [6], in [7], in assay [8], in [9] and in assay [10] was inactive. Further, the result in [11], in [12], in assay [13], in assay [14] and in assay [15] was inactive.

In the case of `CCOP(=S)(OCC)SCSc1cc(Cl)ccc1Cl`, the Potency entry in assay [1], in [20], in assay [2], in assay [3] and in [18] was “inactive” throughout. Further, the result in assay [5], in assay [6], in assay [7], in [8], in assay [9] and in assay [17] was inactive. In addition, the compound was classed as inactive in [10], in assay [11], in assay [12], in [13], in assay [14] and in [15].

Turning to `O=C=NC1CCCCC1`, the Potency entry in [1], in [16], in [2], in assay [3], in assay [18] and in assay [19] was “inactive” in each case. Besides, the result in [5], in assay [6], in assay [7], in [8], in [9] and in [17] was inactive. The outcome in assay [10], in assay [11], in assay [12], in assay [13], in assay [14] and in [15] was inactive.

For `O=S(=O)(Cl)Cl`, the Potency entry in [1], in assay [16], in assay [2], in [3], in [4] and in [18] was “inactive” in each case. Besides, the outcome in [5], in [6], in [8], in [9], in [10] and in assay [11] was inactive. Also, the outcome in assay [12], in assay [13], in assay [14] and in [15] was inactive.

In the case of `C[N+](C)(C)CCOC(=O)C(O)(c1ccccc1)c1ccccc1`, the Potency result in assay [1], in assay [16], in assay [2], in [3] and in assay [4] was “inactive” each time. The outcome in assay [5], in assay [6], in assay [7], in assay [8], in assay [9] and in assay [10] was inactive. The compound was classed as inactive in [11], in assay [12], in [13] and in assay [15].

Consider `C#C[C@]1(O)CC[C@H]2[C@@H]3CCC4=CC(=O)CCC4=C3C=C[C@@]21CC`, for which the Potency result in assay [1], in assay [16] and in assay [2] was “inactive” each time. The call in assay [5], in assay [6], in assay [7], in [8], in assay [9] and in assay [17] was inactive. In addition, the result in [10], in assay [11], in [12], in [13] and in assay [15] was inactive. For the same compound, in assay [19], the Potency is 0.379 µM (active).

On to `C=CCc1ccc(OC(=O)Cc2ccccc2)c(OC)c1`, for which the Potency entry in assay [1], in [16], in assay [2], in assay [3], in [4] and in assay [18] was “inactive” in each case. Further, in [19], the Potency entry was “inactive”. For the same compound, the compound was called inactive in [5], in assay [6], in assay [7], in [8], in assay [9] and in [17]. Moreover, the compound was called inactive in assay [10], in assay [11], in assay [12], in assay [13], in [14] and in assay [15].

In the case of `CC(C)CCCCCCCOC(=O)c1ccccc1C(=O)OCCCCCCCC(C)C`, the Potency result in assay [1], in [16], in assay [2], in assay [3], in assay [4] and in assay [18] was “inactive” each time. Further, in [19], the Potency result was “inactive”. In addition, the call in assay [5], in assay [6], in assay [7], in [8], in assay [9] and in [10] was inactive. Moreover, the outcome in [11], in assay [12], in [13], in assay [14] and in assay [15] was inactive.

For `COC1=CC(=O)O[C@@H](/C=C/c2ccc3c(c2)OCO3)C1`, the Potency result in assay [1], in assay [16], in assay [2], in assay [3], in [18] and in assay [19] was “inactive” in each case. Also, the compound was classed as inactive in assay [5], in [6], in assay [7], in assay [8], in [9] and in assay [10]. For the same compound, the compound was classed as inactive in [11], in assay [12], in [13], in [14] and in [15].
